Data: ChEMBL document CHEMBL1157539, “Thousands of chemical starting points for antimalarial lead identification” (Nature, 2010)
The full ranking holds about 13,000 compounds; the median of “IFI” is about 4, and the highest 2% start at about 17. This is one part of a sample in which the highest values are shown more often than they occur.

Experiment: GSK_TCMDC: Inhibition Frequency Index (IFI). The number of non-kinase HTS assays where a compound showed > 50 % inhibition, expressed as a percentage of the number of such assays in which the compound was tested
Assay type: functional

Structure (SMILES)	IFI [%]
O=C(Nc1ccccc1)Nc1cccc(-c2cccc(-c3nc4cc(F)ccc4[nH]3)c2)c1	3
O=[N+]([O-])c1ccc(CNCCCCCCNCc2ccc([N+](=O)[O-])c3ccccc23)c2ccccc12	10.3
COc1ccc(Nc2nccc(-c3ccc4c(-c5ccsc5)cnc(N)c4c3)n2)cc1	2.13
O=C(Nc1ccc(SC(F)(F)F)cc1)Nc1ccnc2ccccc12	9.29
CCOC(=O)c1ccc(NC(=O)N(Cc2ccc(-c3ccc(CN4CCNCC4)cc3)cc2)C2CCN(Cc3ccccc3)CC2)cc1	7.64
Cc1nc(C)c(-c2ccc(Oc3ccc(Cl)cc3Cl)cc2)c(O)c1Br	1.52
O=C(Nc1ccc(CN2CCOCC2)cc1)c1ccc(-c2ccc(Cl)cc2)o1	2.78
FC(F)(F)COc1c(CCNCCCCNCCc2ccc3ccccc3c2OCC(F)(F)F)ccc2ccccc12	19.3
O=C(N[C@@H](Cc1ccccc1)[C@H](O)CNCCC(F)(F)F)c1cccc(OCC2CC2)c1	6.1
CC(C)CCCC(C)(C)NC[C@@H](O)[C@H](Cc1ccccc1)NC(=O)c1cccc(OCC2CC2)c1	18.6
Cc1cc(C)c2ncc(C(=O)O)c(O)c2c1	1.46
Cc1cccc2nc(-c3ccc(-c4ccc(NC(=O)Nc5ccc(Cl)cc5)cc4)cc3)[nH]c12	4
O=C(Nc1cccc(C(F)(F)F)c1)Nc1ccc(F)c([N+](=O)[O-])c1	15.8
Nc1nccc2ccc(-c3ccnc(NCc4cccnc4)n3)cc12	5.56
N#Cc1cccc(Nc2nccc(NCC(O)c3ccccc3C(F)(F)F)n2)c1 (configuration not stated)	19.2
CCN1CCC(N(Cc2ccc(-c3ccc(C(F)(F)F)cc3)cc2)C(=O)Cn2nc(C)c(=O)cc2SCc2ccc(F)cc2)CC1	19.6
c1ccc(COc2ccc(C3CCCCC3)cc2)nc1	2.9
O=C(/C=C/c1ccc(Cl)c(Cl)c1)NCCCCCN1CCC(CCNC(=O)/C=C/c2ccc(Cl)c(Cl)c2)CC1	11.2
CCN(CC)CCCN(CCCN(CC)CC)c1cc(C)nc(Nc2ccc3cc(Br)ccc3c2)n1	4.35
CC(C)N1CCN(C(CN2CCN(CCCOc3ccc(-c4ccccc4)cc3)CC2)c2ccc(F)cc2)CC1 (configuration not stated)	20.3
CC(C)(C)C(=O)Nc1ccc(N2CCN(C(c3ccccc3)c3ccccc3)CC2)c(Cl)c1	3.51
COc1ccc(NC(=O)Nc2ccc(C)c(-c3ccc(C(=O)Nc4ccncc4)cc3)c2)cc1	25.4
c1ccc(CCNc2ncnc3c2[nH]c2ccccc23)cc1	23.9
CCN(CC)CCN(Cc1ccc(-c2ccc(C(F)(F)F)cc2)cc1)C(=O)Cn1c(CCc2cccc(F)c2F)cc(=O)cc1-c1ccccc1	11.3
Cc1cc(NCCc2ccccc2)nc(NC(=N)Nc2cccc([N+](=O)[O-])c2)n1	6.21
OC1=C2C(=Nc3ccccc3SC2c2cccs2)c2ccccc21 (configuration not stated)	3.5
Cn1c(=O)c2cc(C(=O)NCCCN3CCCCCC3)sc2c2ccccc21	3.23
